Assay outcomes from PubChem.
LmPK inhibitor: LmPK (Leishmania mexicana) enzyme inhibition; Q27686; purified LmPK, Kinase-Glo ATP luminescence, 1 h; actives 0.37% (n = 290,000); Potency, µM (series often up to 57.5 µM), without a hit: top-dose activity change, negative = inhibition, usual class: inhibitors
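Pyruvate kinase activity monitored as ATP production (luciferase luminescence). Conditions: 0.1 nM enzyme, 0.5 mM PEP, 0.1 mM ADP, 1 h, RT; normalized against uninhibited and no-enzyme wells.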
FBPA Giardia inh: Giardia lamblia aldolase inhibition. A8B2U2. purified Giardia FBPA. Potency, µM (doses to about 59.6 µM), for the others: top-dose activity, negative = inhibition, hits mostly inhibitors. actives 0.71% (n = 290,000). AID 2451; further: nearly all actives have a fitted effect of over 55% in size
Target sequence (A8B2U2 whole entry, looked up): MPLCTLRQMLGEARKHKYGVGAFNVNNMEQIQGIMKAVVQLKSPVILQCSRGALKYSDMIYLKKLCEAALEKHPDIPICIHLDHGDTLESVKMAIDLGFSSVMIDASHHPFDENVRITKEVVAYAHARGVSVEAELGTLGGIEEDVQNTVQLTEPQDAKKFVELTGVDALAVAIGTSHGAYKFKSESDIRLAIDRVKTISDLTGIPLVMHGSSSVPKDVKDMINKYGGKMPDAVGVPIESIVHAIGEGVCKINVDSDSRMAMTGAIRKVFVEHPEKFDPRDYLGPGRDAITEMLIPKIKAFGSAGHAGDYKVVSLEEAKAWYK
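40 nM FBPA preincubated 10 min at RT with compound (up to 57.5 uM final), then substrate plus GAPDH/TPI/NAD/arsenate coupling and diaphorase/resazurin added. Fluorescence read after 20 min at RT, 525/598 nm.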
TbPYK inhibitor: inhibitors of Trypanosoma brucei pyruvate kinase; actives 0.12% (n = 410,000); Potency, µM (highest dose often 76.8 µM), for inactives: top-dose activity, negative = inhibition, usual class: inhibitors; TbPYK enzyme, Kinase-Glo Plus ATP luminescence, 45 min; AID 624173; Q57TT1; further: nearly all actives have a fitted effect of over 50% in size
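T. brucei PYK with substrate was exposed to pin-transferred compounds across a concentration series, then started with 130 uM ADP (final). After 45 min at room temperature, Kinase-Glo Plus luminescence was read, normalized and curve-fitted.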
RE007 growth inh: less growth of the S. pombe RE007 Vpr strain; Potency, µM (doses to about 92.2 µM), without a hit: top-dose activity change, negative = less growth, most hits filed as inhibitors; actives 0.21% (n = 360,000); S. pombe RE007 Vpr strain, BacTiter-Glo ATP luminescence, 24 h; AID 651644; active means well fitted falling curve with a large enough effect; inconclusive means small, poorly fitted or top-dose-only effect; inactive means no such curve, though single readings can be large or run the other way; further: nearly all actives have a fitted effect of over 50% in size
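Fission yeast RE007 carrying one integrated HIV-1 vpr copy, seeded at OD 0.01 in PMG+AL medium with 23 nL pinned compound. Grown 24 h at 30 degrees; viability read by BacTiter-Glo luminescence after 5 min.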
Numbers without * were called inactive; [ ] = another dose, or the depositor's remark. In the library only some 0.95% were active in any assay of this set; here they are far more common. Unless noted, the call rests on the fitted dose curve; in most records, active means well fitted curve in the direction sought with a large enough effect; inconclusive means small, poorly fitted or top-dose-only effect, or another doubt; inactive means no such curve, though single readings can be large; an effect the other way counts as inactive or inconclusive. On the % scale 0 is the no-effect control and ±100 the full control effect; potency means the concentration at half of the fitted maximal effect.

For O=C(/C=C\Nc1ccccn1)c1ccccc1 the results were LmPK inhibitor 12.6µM*, FBPA Giardia inh 2.4%, TbPYK inhibitor -16.4% and RE007 growth inh 0.0%.
Cc1ccc(C)c(NC(=O)Cn2c(=O)n(-c3ccccc3C)c(=O)c3c2c2cc(C)ccc2n3C)c1 was read as TbPYK inhibitor 4.8%.
Screening COC(=O)c1ccccc1NC1=C/C(=N\S(=O)(=O)c2ccc(C(=O)O)cc2)c2ccccc2C1=O returned LmPK inhibitor -4.5%, FBPA Giardia inh 1µM*, TbPYK inhibitor -4.7% and RE007 growth inh inconclusive.
Screening N/C(=N\OC(=O)c1ccc(Cl)cc1Cl)c1ccccn1 returned LmPK inhibitor 7.08µM*, FBPA Giardia inh -2.2%, TbPYK inhibitor -32.3% and RE007 growth inh -23.6%.
[O-][n+]1cccc2c(Br)cc(Br)c(O)c21 was read as LmPK inhibitor -1.0%[11.5 µM], FBPA Giardia inh inconclusive, TbPYK inhibitor -10.6% and RE007 growth inh inconclusive.
For CCNC(=S)NNC(=O)c1cc(-c2ccc(OC)cc2)nc2ccccc12 the results were LmPK inhibitor inconclusive, FBPA Giardia inh 22.7%, TbPYK inhibitor -26.1% and RE007 growth inh 17.8µM*.
`CC(=O)c1ccc(NC(=O)CSc2cn(CC(=O)N(C(C)C)C(C)C)c3ccccc23)cc1` gave TbPYK inhibitor -4.6%.
Screening COc1ccccc1-c1nc2n(n1)C(c1ccccc1Cl)C(C(=O)Nc1cccnc1)=C(C)N2 (stereo not given) returned TbPYK inhibitor 3.7%.
For O=C(Nc1ccc(Br)cc1)c1cc([N+](=O)[O-])cc([N+](=O)[O-])c1 the results were LmPK inhibitor 8.4%, FBPA Giardia inh 0.1%, TbPYK inhibitor -27.0% and RE007 growth inh 3.1%.
CCC(/C=C1\Oc2ccc(OC)cc2N1C)=C\c1sc2ccccc2[n+]1CCCS(=O)(=O)[O-] was read as TbPYK inhibitor -27.8% and RE007 growth inh -2.8%.
For COc1cc(CN2CCN(C(=O)CC(C)C)CC2)cc(OC)c1OC the results were LmPK inhibitor -5.0%, FBPA Giardia inh inconclusive, TbPYK inhibitor 0.6% and RE007 growth inh 6.5%.
`Cc1ccc(NC(=O)C2CCC(CNS(=O)(=O)c3cccs3)CC2)cc1C` (stereo not given) gave TbPYK inhibitor 0.5%.
COc1nc(C)cnc1NS(=O)(=O)c1cccnc1-c1ccc(-c2nnco2)cc1 was read as TbPYK inhibitor 0.0%.
COc1ccc(/C=C\c2onc(C)c2S(=O)(=O)N2CCC(C(=O)Nc3ccccc3OC)CC2)cc1 was read as TbPYK inhibitor 6.7%.
Screening O=c1c(CCc2ccccc2)nc2cnc(N3CCNCC3)nc2n1Cc1ccc(F)cc1 returned FBPA Giardia inh -13.7% and TbPYK inhibitor -7.3%.
`Cc1cccc(/C(N)=N/OC(=O)c2ccco2)c1` gave LmPK inhibitor 15.8µM*, FBPA Giardia inh 5.2%, TbPYK inhibitor -14.7% and RE007 growth inh inconclusive.
`O=C(O)c1ccc(-c2c[nH]c3ccc(-c4ccccc4)cc23)cc1C1CCCC1` gave TbPYK inhibitor 7.0%.
Screening CS(=O)(=O)Nc1cc2occ(NC=O)c(=O)c2cc1Oc1ccccc1 returned TbPYK inhibitor -1.6%.
For O=C1NC(=O)C(=Cc2ccc(-c3cc(Cl)ccc3[N+](=O)[O-])o2)C(=O)N1 the results were LmPK inhibitor -3.4%, FBPA Giardia inh -21.5%, TbPYK inhibitor 17.8µM* and RE007 growth inh 2.8%.
For Cc1cc2ncc(C(=O)Nc3ccsc3C(=O)O)c(C)n2n1 the results were LmPK inhibitor 25.1µM*, FBPA Giardia inh -9.3%, TbPYK inhibitor inconclusive and RE007 growth inh -17.4%.
N#CCSc1ccc(-c2nc3ccccc3[nH]2)cn1 was read as LmPK inhibitor 25.1µM*, FBPA Giardia inh -11.6%, TbPYK inhibitor 0.4% and RE007 growth inh -29.2%.
For O=C1S/C(=C\c2ccc(N3CCOCC3)o2)C(=O)N1c1ccccc1 the results were LmPK inhibitor 2.7%, FBPA Giardia inh inconclusive, TbPYK inhibitor 28.2µM* and RE007 growth inh -7.1%.
CC(C)OC(=O)[C@@H]1CC[C@H](C)[C@@H](CCCCO)O1 was read as FBPA Giardia inh 1.0%.
`COc1cc(CN2CCC(C(=O)N3CCCC(C)C3)CC2)cc(OC)c1O` (stereo not given) gave LmPK inhibitor -4.3%, FBPA Giardia inh inconclusive, TbPYK inhibitor -1.4% and RE007 growth inh -16.3%.
CC(C)N(CCC(=O)c1ccc2ccccc2c1)Cc1ccccc1 was read as FBPA Giardia inh 11.7%, TbPYK inhibitor -0.3% and RE007 growth inh 3.98µM*.
Screening COc1ccc(CNC2CCCc3ccccc32)cc1OC (stereo not given) returned LmPK inhibitor -8.6%, FBPA Giardia inh -24.5%, TbPYK inhibitor 33.2% and RE007 growth inh -4.1%.
COc1cc2ncn(-c3cc(OCc4ccccc4C(F)(F)F)c(C(N)=O)s3)c2cc1OC was read as TbPYK inhibitor 0.0%.
`CCCC(=O)N1CCN(c2ccc(NC(=O)c3cc4ccccc4o3)cc2Cl)CC1` gave LmPK inhibitor 4.2%, FBPA Giardia inh 9.98µM*, TbPYK inhibitor -5.8% and RE007 growth inh -15.8%.
Screening c1ccc(-c2noc(-c3ccc4c(c3)OCO4)n2)cc1 returned LmPK inhibitor 15.8µM*, FBPA Giardia inh 4.3%, TbPYK inhibitor -14.9% and RE007 growth inh 5.1%.
Screening N#C/C(=C/c1ccc(N2CCCCCC2)o1)c1ccc(Cl)cc1 returned LmPK inhibitor -1.2%, FBPA Giardia inh inconclusive, TbPYK inhibitor inconclusive and RE007 growth inh 25.1µM*.
O=C(Nc1nc(-c2cccs2)cs1)C1=COCCO1 was read as LmPK inhibitor inconclusive, FBPA Giardia inh -4.7%, TbPYK inhibitor -31.3% and RE007 growth inh 35.5µM*.
For CCN(CC)S(=O)(=O)c1cccc(-c2n[nH]c(=S)n2Cc2ccccc2)c1 the results were LmPK inhibitor -1.7%, FBPA Giardia inh 11.3%, TbPYK inhibitor 5.62µM* and RE007 growth inh 14.4%.
`Cc1cccc(C)c1Nc1n[nH]c(=S)s1` gave TbPYK inhibitor 12.6µM* and RE007 growth inh -0.2%.
Cc1ccnc(N/C=C/C(=O)c2ccc(Br)cc2)c1 was read as LmPK inhibitor -2.9%, FBPA Giardia inh 1.2%, TbPYK inhibitor -16.1% and RE007 growth inh 7.2%.
For C[C@]12CCC(=O)C=C1CC[C@H]1C2CC[C@@]2(C)[C@@H]1CC[C@]2(C)O (stereo not given in full) the results were TbPYK inhibitor -5.2%.
COc1ccc(C(=O)O/N=C(/C)c2cccs2)cc1 was read as LmPK inhibitor 3.55µM*, FBPA Giardia inh -8.4%, TbPYK inhibitor 25.1µM* and RE007 growth inh 39.8µM*.
CC(=O)O[C@@H]1[C@@H](O)C2OC3C=C(C)C(=O)[C@@H](O)[C@]3(CO)C1(C)C21CO1 (stereo not given in full) was read as FBPA Giardia inh -1.3%.
